Compound activity as filed in PubChem BioAssay.
The full list was thinned out, with hits kept by preference.
ALOX12 inh: blocks human arachidonate 12S-lipoxygenase. Potency, µM (doses to about 108 µM), actives largely listed as inhibitors. purified 12hLO, xylenol orange hydroperoxide absorbance. 1.1% of 580,000 active
Target sequence (P18054 whole entry, looked up): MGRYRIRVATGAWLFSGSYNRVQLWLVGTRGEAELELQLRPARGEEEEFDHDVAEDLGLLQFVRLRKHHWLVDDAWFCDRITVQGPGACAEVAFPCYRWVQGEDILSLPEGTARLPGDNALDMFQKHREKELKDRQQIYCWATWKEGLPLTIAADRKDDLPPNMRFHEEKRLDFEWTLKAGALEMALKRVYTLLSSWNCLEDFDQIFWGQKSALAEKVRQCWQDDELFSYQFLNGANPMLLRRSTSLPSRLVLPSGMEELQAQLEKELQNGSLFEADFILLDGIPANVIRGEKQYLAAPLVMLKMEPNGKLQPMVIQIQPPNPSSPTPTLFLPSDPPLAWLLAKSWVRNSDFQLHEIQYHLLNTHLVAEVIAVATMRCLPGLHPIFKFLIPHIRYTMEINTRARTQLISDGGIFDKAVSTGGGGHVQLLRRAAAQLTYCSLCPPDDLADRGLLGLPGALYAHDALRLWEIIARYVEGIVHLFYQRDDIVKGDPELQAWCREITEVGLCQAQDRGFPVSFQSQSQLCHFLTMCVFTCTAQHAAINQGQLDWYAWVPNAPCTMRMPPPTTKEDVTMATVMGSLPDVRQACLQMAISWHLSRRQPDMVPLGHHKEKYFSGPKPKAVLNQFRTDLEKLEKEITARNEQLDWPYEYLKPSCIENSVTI
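Purified human 12hLO (150 nM final) in 25 mM Hepes, 0.01% Triton X-100, pH 7.0 was preincubated 15 min at room temperature with compound. Then 40 uM arachidonic acid was added, 30 min. Hydroperoxide was read by Fe-XO absorbance ratio 573/405 nm.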
IL1B secr inh: inhibitors of inflammasome signaling (IL-1 beta secretion) | 4.7% of 360,000 active | AID 743279 | activity change, % at 57.5 µM | THP-1 LPS/ATP IL-1B secretion, AlphaLISA, 16 h; active compounds read low; in the data active = activity change below about -50%; inconclusive = mostly about -30% to -49%
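Secreted IL-1B measured by AlphaLISA bead assay after 16 h compound exposure of THP-1 cells; compounds (final up to 57.5 uM) added 1 h before LPS (250 ng/mL) and ATP (1.25 mM) stimulation; lower signal means less secretion.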
TDP1 cell noCPT: qHTS for Inhibitors of human tyrosyl-DNA phosphodiesterase 1 (TDP1): qHTS in cells in absence of CPT | 15% of 420,000 active | AID 686978, 2013 | DT40 Tdp1-/- hTDP1 cells, no CPT, ATP luminescence, 48 h | Potency, µM (titrated, usually from 46.2 µM), usual class: inhibitors; also: nearly all actives have a fitted effect of over 55% in size
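Cells were dispensed at 400 per well, compounds added by pin tool, plates incubated ≥48 hr at 37 °C, then CellTiter-Glo added for 30 min at room temperature before luminescence reading. Line: DT40 Tdp1-/- complemented with hTDP1; camptothecin omitted.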
HT1080-NT tox: kills 2HG-producing HT-1080-NT fibrosarcoma cells; HT-1080-NT fibrosarcoma viability, CellTiter-Glo ATP luminescence, 48 h; Potency, µM (highest dose often 46.1 µM), hits mostly cytotoxic; 1.6% of 360,000 active;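 also: NT is the 2HG producing partner of a matched IDH1 knockdown line; nearly all actives have a fitted effect of over 55% in size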
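750 cells/well, RPMI + 5% FBS; 2 h settle, compound pin-transfer, 48 h at 37 degrees C. CellTiter-Glo 10 min RT, luminescence. Normalized to DMSO and media-only wells.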
DT40 TDP1 CPT: growth inhibition of DT40 Tdp1-/-;hTDP1 cells with camptothecin (screen for TDP1 inhibitors); chicken DT40 Tdp1-/-;hTDP1 cells + 20 nM CPT, ATP luminescence, 48 h; 12% of 420,000 active; Potency, µM (highest dose often 46.2 µM), hits mostly inhibitors; AID 686979; also: nearly all actives have a fitted effect of over 55% in size
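Cell growth measured by CellTiter-Glo luminescence after a minimum 48 h, 37 C compound exposure with 20 nM CPT in Tdp1-knockout DT40 cells stably expressing hTDP1, seeded 400/well; qHTS titration format.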
HT1080 IDH1KD tx: kills HT-1080 cells with IDH1 knockdown. HT-1080 IDH1 knockdown viability, ATP luminescence, 48 h. Potency, µM (highest dose often 46.1 µM), most hits filed as cytotoxic. 2% of 360,000 active. AID 686971
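IDH1KD HT-1080 cells, 750/well, RPMI + 5% FBS; compound pinned after 2 h settling; 48 h, 37 °C; CellTiter-Glo luminescence; % activity normalised to DMSO and no-cell wells; curves fitted, classed by r2 and efficacy.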
A number is an active result; . = inactive; ? = inconclusive; / = not tested or not shown; ! = not active in a repeat; [ ] = dose if it differs, or a comment. Unless noted, calls follow the shape of the dose curve; as a rule, active = well fitted curve in the direction sought with a large enough effect; inconclusive = small, poorly fitted or top-dose-only effect, or another doubt; inactive = no such curve, though single readings can be large; an effect the other way counts as inactive or inconclusive.

SMILES	ALOX12 inh	IL1B secr inh	TDP1 cell noCPT	HT1080-NT tox	DT40 TDP1 CPT	HT1080 IDH1KD tx
O=C1c2ccccc2C(=O)N1C/C=C/c1ccccc1	.	.	.	.	.	.
O=C(Nc1ccccc1N1CCN(C(=O)c2ccc(Cl)cc2)CC1)c1cc(Br)ccc1Cl	.	.	15µM	.	?	.
CN(C)CCCN(C(=O)c1sc2ccccc2c1Cl)c1nc2c(F)cccc2s1	.	.	?	.	.	.
CCOC(=O)C(CC)n1nc(C)c2c(C)n(-c3ccc(C)cc3)nc2c1=O (configuration not stated)	.	/	16µM	/	18µM	/
Cc1cc(NCCCN)nc(-c2ccccc2O)n1	.	-62	?	.	?	.
O=C(CCn1c(=O)c2sccc2n(CC(=O)NCc2ccco2)c1=O)NCc1ccccc1	.	.	.	0.1µM	.	.
COc1ccc(CNC(=O)C[C@@H]2CCNC[C@@H]2Cc2cc(-c3ccc(F)cc3)on2)cc1	.	/	/	/	/	/
COCCCn1c(SCc2ccccc2F)nc2c(sc3ccccc32)c1=O	.	/	14.6µM	/	?	/
COc1ccccc1N1CCN(S(=O)(=O)c2ccc3[nH]c4c(c3c2)CCCC4)CC1	.	/	?	/	?	/
C[C@@H](CN=[N+]=[N-])CN1CC[C@H](C(C)(C)C)CCC1=O	.	.	13µM!	.	11µM!	.
COc1ccc(CC(=O)NNc2ncnc3c2cnn3-c2ccc(C)cc2)cc1OC	.	.	.	.	.	.
COc1ccc(C)cc1NC(=O)Cn1c(-c2ccc(F)cc2)nc(C)cc1=O	.	/	/	/	/	/
CN1CCCCCCN(C(=O)CC2CCCCC2)[C@H]2CCC[C@H]2C1=O	.	/	/	/	/	/
CCOC(=O)CSc1nc2cc3c(cc2c(=O)n1CCCCCC(=O)NCc1ccc(OC)cc1)OCO3	?	/	?	/	.	/
COc1ccccc1Nc1nc(N)nc(CSC(=S)N2CCCCC2)n1	.	.	13µM	.	8.2µM	.
CCOC(=O)C1=C(Nc2ccccc2)O/C(=C\c2c(F)cccc2F)C1=O	.	/	/	/	/	/
CCCCCc1ccc(S(=O)(=O)NCCc2ccncc2)cc1	.	?	16µM	.	21µM	?
COCCCNCCCCOc1cccc(Br)c1	.	.	?	.	?	.
N#C/C(=N\Nc1cccc([N+](=O)[O-])c1)C(=O)c1ccc(Br)cc1	40µM	-64	6.5µM	5.8µM	5.8µM	2.6µM
CC1CCCN(C(=O)CNC(=O)c2sc3ccccc3c2Cl)C1 (configuration not stated)	.	/	?	.	.	.
COC(=O)c1ccccc1NC(=O)O[C@@H]1CO[C@H]2[C@@H]1OC[C@@H]2Nc1nccc(-c2ccc(N(C)C)cc2)n1	.	/	/	/	/	/
CCn1c(=N)n(CC(=O)c2cccc([N+](=O)[O-])c2)c2ccccc21	.	.	21µM	.	?	.
COc1ccc(CCN(C(=O)c2ccco2)C(C(=O)NC2CCCC2)c2ccncc2)cc1OC (configuration not stated)	.	.	.	.	.	.
CCOC(=O)c1c(NC(=O)CSc2cn(CCNC(=O)c3ccccc3F)c3ccccc23)sc2c1CCCC2	.	/	16µM	/	16µM	/
CCOC(=O)NC(NC(=S)Nc1ccc(OC)cc1)C(Cl)(Cl)Cl (configuration not stated)	.	.	.	.	.	.
SMILES	ALOX12 inh	IL1B secr inh	TDP1 cell noCPT	HT1080-NT tox	DT40 TDP1 CPT	HT1080 IDH1KD tx
CN(c1ccccc1)S(=O)(=O)c1cccc(C(=O)Nc2ccc(N3CCOCC3)cc2)c1	?	?	18µM	.	?	.
COc1ccc(-c2ccc3nnc(CNC(=O)c4ccoc4)n3n2)cc1	.	/	/	/	/	/
CCn1ncc(NC(=O)Cn2ncc3cc(-c4ccc(C(=O)N(C)C)cc4)ccc32)n1	.	/	/	/	/	/
CC(C)c1ccc(Nc2cc(C(=O)NC3CCCCC3)c3ccccc3n2)cc1	.	/	21µM	/	10µM	/
CCOC(=O)N(C)c1c(CC)nc2c(OCc3ccc(OC(F)F)cc3)cccn12	.	.	15µM	.	?	.
Cc1ccc(C2=NS(=O)(=O)N(C)C(C(=O)N3CCN(c4ccc(F)cc4)CC3)=C2)cc1	.	/	/	/	/	/
CN1CCN(c2ccccc2NC(=O)c2cccc([N+](=O)[O-])c2)CC1	.	.	.	.	.	.
Cc1ccccc1C(=O)Nc1ccccc1N1CCCCC1	.	.	16µM	.	?	.
Cc1ccccc1-c1cc(C(=O)NCc2ccc(OC(F)(F)F)cc2)nn1CC1CC(c2cccc([N+](=O)[O-])c2)=NO1 (configuration not stated)	.	?	18µM	.	16µM	.
COc1cc2c(cc1OC)C(=O)C(Sc1nnc(-c3ccccc3F)o1)C2 (configuration not stated)	.	/	/	/	/	/
Cc1cc(N2CCCCC2)nc2ccc(NC(=O)c3cccc(F)c3)cc12	.	/	7.3µM	/	7.3µM	/
O=C(Cc1ccc(-c2ccc(OCCN3CCOCC3)cc2)cn1)NCc1ccccc1	.	/	/	/	/	/
CC(C)C[C@H](NC(=O)c1[nH]cnc1C(=O)N[C@@H](C)C(=O)OC(C)(C)C)C(=O)OC(C)(C)C	.	-60.9	11.6µM	?	18.4µM	?
Cc1ccc(NC(=S)N(CCN2CCCCC2)Cc2ccco2)cc1	.	?	16µM	.	?	.
COc1ccc(-c2noc(CCC(=O)Nc3cccc(C(=O)NC4CC4)c3)n2)cc1OC	.	-53	?	.	?	.
COc1ccc(CN2C[C@@H](CO)O[C@@H](n3cnc4c(NCc5cc(OC)c(OC)c(OC)c5)ncnc43)C2)cc1	.	.	?	.	?	.
Cc1oc2cc(OCC(=O)Nc3ccccn3)ccc2c(=O)c1Oc1ccccc1	.	/	/	/	/	/
